Shown are actives, neighbours in structure and some others; about 7.3% of the full set was active somewhere.
FLuc counter: counter-screen for miR-21 project: firefly luciferase inhibitors or activators; Potency, µM (doses to about 57.5 µM), for the others: top-dose activity change, negative = inhibition, actives largely listed as inhibitors; actives 6.9% (n = 360,000); purified FLuc, Km substrates, luminescence inhibition; P08659;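 further: plate controls were vehicle for no effect and reference inhibitor for full effect; nearly all actives have a fitted effect of over 55% in size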
Target sequence (P08659 whole entry, looked up): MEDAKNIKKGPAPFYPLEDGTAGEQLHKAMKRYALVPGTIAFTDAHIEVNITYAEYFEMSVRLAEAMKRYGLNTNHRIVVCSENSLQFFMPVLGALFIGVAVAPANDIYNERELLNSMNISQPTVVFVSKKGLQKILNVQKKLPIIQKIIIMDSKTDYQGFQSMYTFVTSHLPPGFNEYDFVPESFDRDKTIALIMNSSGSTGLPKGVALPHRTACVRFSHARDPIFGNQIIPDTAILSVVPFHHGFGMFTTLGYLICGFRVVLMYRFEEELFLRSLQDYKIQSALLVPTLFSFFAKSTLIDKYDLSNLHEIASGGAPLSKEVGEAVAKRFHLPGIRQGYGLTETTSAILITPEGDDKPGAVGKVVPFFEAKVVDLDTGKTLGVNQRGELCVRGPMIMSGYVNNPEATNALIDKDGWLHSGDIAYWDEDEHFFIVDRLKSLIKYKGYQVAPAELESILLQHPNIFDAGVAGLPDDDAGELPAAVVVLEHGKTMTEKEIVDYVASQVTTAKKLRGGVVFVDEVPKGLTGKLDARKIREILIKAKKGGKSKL
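Biochemical qHTS of compounds, final roughly 60 µM downward over six points, against 10 nM purified firefly luciferase using Km concentrations of substrates (10 uM D-luciferin, 10 uM ATP) in Tris acetate pH 7.5 buffer; luminescence output.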
SMN2 splice enh: increases expression of the SMN2 splice variant; actives 2.8% (n = 210,000); AID 1458; Potency, µM (series often up to 46.1 µM), for the others: at the highest dose activity change, positive = activation, most hits filed as activators; HEK293 SMN2-luciferase splicing reporter, luminescence, 30-36 h; further: % of control where 0% means no effect; nearly all actives have a fitted effect of over 55% in size
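HEK293 cells carry an SMN2 minigene-luciferase reporter in which exon 7 inclusion puts luciferase in frame. Cells were seeded at 2000 cells/well, attached for 10-12 hours, then exposed to compounds for 30-36 hours at 37C before ONE-Glo luminescence.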
Luc counter: blocks Kinase-Glo luciferase, a counter-screen artifact. Q27757. Kinase-Glo luciferase, ATP luminescence, 8 min. Potency, µM (top dose mostly 38.3 µM), for the others: at the highest dose activity change, negative = inhibition, actives largely listed as inhibitors. actives 0.28% (n = 200,000); further: on the % scale 0 is the no-effect control and ±100 the full control effect; nearly all actives have a fitted effect of over 60% in size
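Substrate mix (final 50 mM imidazole pH 7.2, 50 mM KCl, 7 mM MgCl2, 10 uM ATP, 0.01% Tween 20, 0.05% BSA) plus pin-tool compound, then Kinase-Glo detection mix; 8 min ambient, luminescence read.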
NPC1 prom act: activators of NPC1 promoter | Huh7 NPC1 promoter luciferase reporter, 24 h | Potency, µM (top dose mostly 9.22 µM), for inactives: top-dose activation, most hits filed as activators | actives 2.4% (n = 320,000); further: % of control where 0% means no effect; nearly all actives have a fitted effect of over 60% in size
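Huh7 reporter cells (NPC1 promoter driving luciferase) are dosed with compound for 24 h at 37 °C, 5% CO2; luciferase detection reagent is then added and luminescence measured after 10 min at ambient temperature.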
ELG1 genotox: inducers of genotoxicity in HEK293T ELG1-luciferase cells; HEK293T ELG1-luciferase reporter, luminescence, 16 h; actives 1.3% (n = 330,000); AID 504466; Potency, µM (doses to about 46 µM), without a hit: at the top dose activity change, positive = activation, hits mostly activators; further: % of control where 0% means no effect; nearly all actives have a fitted effect of over 60% in size
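Quantitative HTS format in 1536-well plates. HEK293T ELG1-luciferase reporter cells receive test compound and are incubated 16 hr at 37 °C, 5% CO2; ONE-Glo added, 30 min room temperature, then luminescence read.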
Rab9 prom act: Rab9 promoter activation; Huh7 Rab9 promoter-luciferase reporter, luminescence, 24 h; Potency, µM (series often up to 9.22 µM), for the others: top-dose activation, negative = inhibition, actives largely listed as activators; actives 2.8% (n = 320,000); further: % of control where 0% means no effect; nearly all actives have a fitted effect of over 60% in size
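Luciferase signal after 10 min detection reagent at ambient indicates Rab9 promoter upregulation; stably transfected Huh7 cells were treated 24 h with compound in DMSO at 37 °C, 5% CO2.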
* marks the source's active call; other numbers are inactive results; [ ] = remark or other dose. The call rests on the fitted dose curve; in most records, active means well fitted curve in the direction sought with a large enough effect; inconclusive means small, poorly fitted or top-dose-only effect, or another doubt; inactive means no such curve, though single readings can be large; an effect the other way counts as inactive or inconclusive. Potency means the concentration at half of the fitted maximal effect.

COc1cc(/C=C(\C#N)c2nc3ccccc3[nH]2)ccc1OCc1cccc(C(F)(F)F)c1 was read as FLuc counter 0% and SMN2 splice enh 4%.
For Cc1ccc(-c2cc(C(=O)Nc3ccc(S(=O)(=O)Nc4onc(C)c4C)cc3)c3ccccc3n2)cc1 the results were FLuc counter 13µM*, SMN2 splice enh 27%, Luc counter 9%, NPC1 prom act -2%, ELG1 genotox 1% and Rab9 prom act 4%.
Screening COc1ccc(C2c3c(-c4ccccc4)n[nH]c3C(=O)N2c2ccc(C(=O)O)cc2)cc1 (configuration not stated) returned FLuc counter 17µM*, NPC1 prom act -6%, ELG1 genotox 8% and Rab9 prom act -1%.
Screening CCCCOc1ccc(C(=O)Nc2ccc(S(=O)(=O)Nc3nc(C)cc(C)n3)cc2)cc1 returned FLuc counter inconclusive and SMN2 splice enh -20%.
`NNc1nc2sc3c(c2c(=O)n1Cc1ccccc1)CCC3` gave FLuc counter 6.7µM*, NPC1 prom act -4%, ELG1 genotox 6% and Rab9 prom act 17%.
Screening CCc1nn(CC(=O)NCCC(C)C)c(=O)c2cc3occc3n12 returned FLuc counter -3% and SMN2 splice enh 1%.
Screening CCOCC(=O)Nc1ccc(-c2cn3cccnc3n2)cc1 returned FLuc counter inconclusive, SMN2 splice enh 13%, Luc counter -6%, NPC1 prom act -1%, ELG1 genotox 4% and Rab9 prom act 3%.
O=C(Nc1ccc2c(c1)OCCO2)c1ccc(Cl)c(Cl)c1 was read as FLuc counter 4.8µM*, NPC1 prom act 1.6µM*, ELG1 genotox 2.6µM* and Rab9 prom act 1.4µM*.
Screening Cc1cc(NC(=O)c2ccc3c(c2)OCO3)no1 returned FLuc counter 11µM*, SMN2 splice enh 11µM*, Luc counter -13%, NPC1 prom act 2.5µM*, ELG1 genotox inconclusive and Rab9 prom act 1.6µM*.
For CCCOc1ccc(/C=N/Nc2ccccn2)cc1OC the results were FLuc counter 3.4µM*, SMN2 splice enh 10µM*, Luc counter -6%, NPC1 prom act inconclusive, ELG1 genotox inconclusive and Rab9 prom act 2µM*.
For Cc1ccc(NC(=O)Cn2c(=O)n(-c3ccccc3)c(=O)c3ccc(C(=O)NCc4ccc5c(c4)OCO5)cc32)c(C)c1 the results were FLuc counter 0% and SMN2 splice enh -15%.
For S=C(NC1CCCCC1)N1CCc2[nH]c3ccccc3c2C1 the results were FLuc counter 24µM*, NPC1 prom act -4%, ELG1 genotox 10% and Rab9 prom act -10%.
`CC1CCc2nc3ccccc3c(C(=O)OCC(=O)N3CCc4ccccc43)c2C1` (configuration not stated) gave FLuc counter 4.8µM*, SMN2 splice enh 2%, Luc counter 6%, NPC1 prom act 0%, ELG1 genotox -11% and Rab9 prom act -1%.
Screening O=C(Nc1ccc2nc[nH]c2c1)c1ccco1 returned FLuc counter 19µM*, SMN2 splice enh 8%, Luc counter -24%, NPC1 prom act 19%, ELG1 genotox inconclusive and Rab9 prom act inconclusive.
C=CCNC(=O)CCc1nnc(C2(c3ccc(Cl)cc3)CCC2)o1 was read as FLuc counter 17µM*, SMN2 splice enh 8.9µM*, Luc counter -5%, NPC1 prom act 29%, ELG1 genotox inconclusive and Rab9 prom act 3.2µM*.
`CCN(C(=O)C1CCN(S(=O)(=O)c2cc(Br)cc3c2N(C(C)=O)CC3)CC1)c1cccc(C)c1` gave FLuc counter 0% and SMN2 splice enh -12%.
For O=C1/C(=C/c2cccc3ccccc23)CCCc2ccccc21 the results were FLuc counter 13µM*, SMN2 splice enh inconclusive, Luc counter -1%, NPC1 prom act 20%, ELG1 genotox 14% and Rab9 prom act 26%.
Screening CN(C)S(=O)(=O)c1ccc(Nc2ccc(-c3ccc4c(c3)OCCO4)nn2)cc1 returned FLuc counter 6.7µM*, SMN2 splice enh 2%, Luc counter -7%, NPC1 prom act -5%, ELG1 genotox 3% and Rab9 prom act 9%.
`Cc1cc(C)c(OCC(=O)N(Cc2ccco2)Cc2ccco2)c(C)c1` gave FLuc counter -18% and SMN2 splice enh -14%.
`CN(Cc1ccccc1)C(=O)c1cc(-c2ccc(Br)cc2)on1` gave FLuc counter 15µM*, SMN2 splice enh inconclusive, Luc counter -3%, NPC1 prom act 9%, ELG1 genotox 8% and Rab9 prom act inconclusive.
C#CCN1C(=O)S/C(=C\c2ccc(-c3ccc(Cl)c(C(=O)O)c3)o2)C1=O was read as FLuc counter 11µM*, NPC1 prom act 0.79µM*, ELG1 genotox 16µM* and Rab9 prom act 1.8µM*.
For COc1ccc(OCc2ccc(C(=O)O)cc2)cc1 the results were FLuc counter 6.7µM*, SMN2 splice enh 5µM*, Luc counter 1%, NPC1 prom act inconclusive, ELG1 genotox 12% and Rab9 prom act inconclusive.
For CCc1nnc2c3ccccc3nc(Nc3ccc(F)c(Cl)c3)n12 the results were FLuc counter -2% and SMN2 splice enh 6%.
Screening C=CCSc1n[nH]c(-c2ccc(OCCC)cc2)n1 returned FLuc counter 11µM*, SMN2 splice enh 11µM*, Luc counter -3%, NPC1 prom act 2.5µM*, ELG1 genotox 4.6µM* and Rab9 prom act 2µM*.
`CCOC(=O)C1(CCCc2ccccc2)CCN(C(=O)CN2CCOC2=O)CC1` gave FLuc counter -1%, Luc counter -4%, NPC1 prom act 1%, ELG1 genotox -1% and Rab9 prom act -9%.
`COc1c(C)cc(Br)cc1C(=O)NC(=S)Nc1ccc(Cl)c(C(=O)O)c1` gave FLuc counter 24µM*, NPC1 prom act 15%, ELG1 genotox 10% and Rab9 prom act 20%.
Screening COc1ccccc1NC(=O)c1csc2c1CCC(C)C2 (configuration not stated) returned FLuc counter inconclusive, Luc counter -8%, NPC1 prom act inconclusive, ELG1 genotox 16% and Rab9 prom act 29%.
`Clc1ccc(-c2csc(N3CCOCC3)n2)cc1` gave FLuc counter 11µM*, SMN2 splice enh 18µM*, Luc counter 5%, NPC1 prom act inconclusive, ELG1 genotox inconclusive and Rab9 prom act 3.2µM*.
For CCC/C(C)=N/NC(=O)c1ccccc1O the results were FLuc counter inconclusive, SMN2 splice enh 0%, Luc counter -2%, NPC1 prom act -5%, ELG1 genotox -1% and Rab9 prom act -4%.
For COc1cc(OC)cc(-c2cc3ncccc3cn2)c1 the results were FLuc counter inconclusive, NPC1 prom act 14%, ELG1 genotox 10% and Rab9 prom act -1%.
For Cc1nnc(NC(=O)c2ccc(S(=O)(=O)C(F)F)cc2)s1 the results were FLuc counter 5.4µM*, NPC1 prom act inconclusive, ELG1 genotox inconclusive and Rab9 prom act 2.2µM*.
`CC(Oc1ccc(Cl)cc1Cl)c1nc(-c2ccc(NC(=O)c3cccnc3)cc2)no1` (configuration not stated) gave FLuc counter 1%, SMN2 splice enh -87%, Luc counter 2%, NPC1 prom act 0%, ELG1 genotox -20% and Rab9 prom act 2%.
